Holding throughout (assay): NCI-60 one-dose screen, 48 h (100 = growth as untreated, 0 = no growth, -100 = all killed)
Test [1] concerns T-47D breast. The note with it: 10 µM unless noted.
For test [2], the system named is BT-549 breast. The note with it: 10 µM unless noted.
The subject of test [3] is MDA-MB-435 melanoma. The note with it: 10 µM unless noted.
In test [4] the test system is SW-620 colon. The note with it: 10 µM unless noted.
The subject of test [5] is MCF7 breast.
Test [6] concerns HCT-116 colon. The note with it: 10 µM unless noted.
The test system of test [7] is HCC-2998 colon. Particulars: 10 µM unless noted.
Test [8] concerns KM12 colon. The note with it: 10 µM unless noted.

Values joined by “and” are separate entries in the source; they are usually repeats but may differ in a detail not shown here. Equal entries are not always repeated. Compounds without any hit were thinned out: in the full panel of roughly 83,000, 20% have a hit.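 Cells were grown in 96-well plates and exposed to the test compound at a single concentration for 48 hours; results are reported as percent growth, with values below 10 considered active.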 A number with no mark means an inactive call. Active and inactive are the calls of the source.

The source of these data is PubChem BioAssay (NCI).

With `OC(CCN1CCCCC1)(c1ccccc1)c1ccccc1`, the growth was 103% in test [1]; 107% in test [2]; 98.9% in test [3]; 107% in test [4]; 97.9% in test [5] (10 µM unless noted); 102% in test [6]. For the same compound, the growth in test [7] was 99.1%; in test [8], 113%.

On to `CC(CO)(CO)C(=O)O`, for which the growth in test [1] is 95.5%; in test [2], 109%; in test [3], 105%; in test [4] it was 104%; in test [5] (10 µM unless noted), 101%; in test [6] it was 102%. In addition, the growth in test [7] was 94.6%; in test [8], 106%.

For `CCCCCC/C=C\CCCCCCCCCc1cc(O)cc(OC)c1O`, the growth was -61.8% (active) in test [1]; 3.38% (active) in test [2]; 13.3% in test [3]; 14.9% in test [4]; 6.81% (active) in test [5] (10 µM unless noted); 5.45% (active) in test [6]. For the same compound, the values for the growth in test [7] and in test [8] were 35.7% and 12.5%, respectively.

`CCCC(=O)c1cccs1`: the growth in test [1] was 86.6%; in test [2] it was 101%; in test [3], 104%; in test [4], 101%; in test [5] (10 µM unless noted) it was 94.3%; in test [6], 100%. Also, the growth in test [7] was 99.8%; in test [8], 105%.

`CCC12OC(COc3ccccc3)CN1CCN2c1ccccc1` (stereo not drawn): the growth is 90.4% [100 µM] in test [1]; 105% [100 µM] in test [2]; 98.6% [100 µM] in test [3]; 103% [100 µM] in test [4]; 92.5% [100 µM] in test [5] (10 µM unless noted); 102% [100 µM] in test [6]. Further, the growth in test [7] was 115% [100 µM]; in test [8], 98.9% [100 µM].

On to `Oc1cc(O)c2c(c1)O[C@H](c1ccc(O)c(O)c1)[C@@H](O)C2`, for which the growth in test [1] was 104%; in test [2], 100%; in test [3], 104%; in test [4] it was 106%; in test [5] (10 µM unless noted), 104%; in test [6], 109%. In addition, in test [7], the growth was 108%.

For `CCCCCCCCCCC(=O)CCCCCCCCCC`, the growth is 92.3% in test [1]; 95.3% in test [2]; 106% in test [3]; 104% in test [4]; 101% in test [5] (10 µM unless noted); 94.9% in test [6]. The growth was 94.4% in test [7] and 104% in test [8].

As to `CCOC(=O)C(COS(C)(=O)=O)(COS(C)(=O)=O)C(=O)OCC`, the growth in test [1] is 103%; in test [2], 106%; in test [3] it was 104%; in test [4] it was 110%; in test [5] (10 µM unless noted), 98.7%; in test [6], 104%. In addition, the growth is 106% in test [7] and 107% in test [8].

With `Nc1nc2nnc(-c3ccccc3)c(-c3ccccc3)n2n1`, the growth was 84.7% in test [1]; 103% in test [2]; 106% in test [3]; 97.9% in test [4]; 98.7% in test [5] (10 µM unless noted); 102% in test [6]. The growth in test [7] is 93.1%; in test [8], 132%.

In the case of `CC1CC(C)S(=O)(=O)C1` (stereo not drawn), the growth in test [1] is 109%; in test [2] it was 103%; in test [3], 106%; in test [4], 108%; in test [5] (10 µM unless noted), 102%; in test [6], 114%. Further, the growth in test [7] was 99%; in test [8] it was 102%.

Consider `COC1CC(OC(=O)c2ccc([N+](=O)[O-])cc2)C(COC(=O)c2ccc([N+](=O)[O-])cc2)O1` (stereo not drawn), for which the growth in test [1] is 104%; in test [2], 116%; in test [3], 97.7%; in test [4], 99.7%; in test [5] (10 µM unless noted), 91.5%; in test [6], 105%. Moreover, the results for the growth in test [7] and in test [8] were 112% and 109%, respectively.

Turning to `C=CC(C)(C)n1cc(C2=C(O)C(=O)C(c3cn(C(C)(C)C=C)c4ccccc34)=C(O)C2=O)c2ccccc21`, the growth was 85.9% in test [1]; 96.3% in test [2]; 103% in test [3]; 105% in test [4]; 96.1% in test [5] (10 µM); -81.2% (active) and -91.7% (active) in test [5] (100 µM). For the same compound, the growth was 97.4% in test [6] and 99.9% in test [8].

Turning to `CCCCn1cnc2c(=O)[nH]cnc21`, the growth in test [1] is 97.8%; in test [2], 105%; in test [3], 100%; in test [4] it was 117%; in test [5] (10 µM unless noted), 98.2%; in test [6], 107%. The figures for the growth in test [7] and in test [8] were 117% and 132%, respectively.

In the case of `CCCCCCCCCCCCCCCCOc1ccccc1NC(=O)CC(C)=O`, the growth is 111% in test [1]; 90.9% in test [2]; 102% in test [3]; 110% in test [4]; 91.9% in test [5] (10 µM unless noted); 97.5% in test [6]. For the same compound, the growth in test [7] is 104%; in test [8], 94.5%.

On to `Cc1c(Cl)cccc1N=C=S`, for which the growth is 107% in test [1]; 87.9% in test [2]; 106% in test [3]; 114% in test [4]; 97.5% in test [5] (10 µM unless noted); 95.2% in test [6]. For the same compound, the growth is 92.9% in test [7] and 108% in test [8].

In the case of `OCC(O)COc1ccc(Cl)cc1Cl` (stereo not drawn), the growth is 81.5% in test [1]; 101% in test [2]; 103% in test [3]; 114% in test [4]; 95.6% in test [5] (10 µM unless noted); 93% in test [6]. The growth in test [7] is 98.3%; in test [8] it was 106%.

On to `O=C(O)c1ccc(OCc2ccccc2)cc1`, for which the growth is 83.7% in test [1]; 104% in test [2]; 108% in test [3]; 107% in test [4]; 96.5% in test [5] (10 µM unless noted); 93% in test [6]. For the same compound, the results for the growth in test [7] and in test [8] were 101% and 111%, respectively.

With `CCC(/C=C\C(C)=O)CC`, the growth in test [1] was 101%; in test [2], 103%; in test [3], 100%; in test [4], 99%; in test [5] (10 µM unless noted) it was 105%; in test [6] it was 97.3%. Besides, the growth in test [7] is 106%; in test [8], 105%.
